Some test systems named below: SR leukemia; RPMI-8226 leukemia; OVCAR-8 ovarian; OVCAR-5 ovarian; OVCAR-4 ovarian; SK-OV-3 ovarian; IGROV1 ovarian; OVCAR-3 ovarian; HS 578T breast; NCI/ADR-RES ovarian; T-47D breast; BT-549 breast; MDA-MB-435 melanoma; SW-620 colon; MCF7 breast; HCT-116 colon; HCC-2998 colon; KM12 colon.
Common to all, as to assay: NCI-60 one-dose screen, 48 h (100 = growth as untreated, 0 = no growth, -100 = all killed)
Common to all, as to details: 10 µM unless noted

This is part of a sample that, as a whole, favours compounds with a hit. Of some 83,000 tested, about 20% had one in any assay.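 Assay: single dose, 48 h. Readout: percent growth (0 = no net growth; negative = cell death). Active: <10.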 A number with no mark means an inactive call. The source made the active and inactive calls.

As for `CN1CCN(Cc2ccc(NC(=O)c3cncc(C#Cc4cnc5ccc(OCC(C)(C)O)nn45)c3)cc2C(F)(F)F)CC1`, the growth was -7.52% (active) with SR leukemia; -27.6% (active) in the assay on RPMI-8226 leukemia; 6.58% (active) in the assay with OVCAR-8 ovarian; -3.05% (active) in the assay on OVCAR-5 ovarian; -2.05% (active) with OVCAR-4 ovarian; -13.3% (active) with SK-OV-3 ovarian. The growth with IGROV1 ovarian is -17.3% (active); in the assay with OVCAR-3 ovarian, -56.5% (active); with HS 578T breast, -36.9% (active); with NCI/ADR-RES ovarian, 33.9%; in the assay on T-47D breast it was -17.6% (active); with BT-549 breast it was -20.1% (active). Also, the growth with MDA-MB-435 melanoma is -86.8% (active); with SW-620 colon, -16.1% (active); in the assay on MCF7 breast, -66.3% (active); in the assay on HCT-116 colon, -51% (active); in the assay with HCC-2998 colon, -34.3% (active); in the assay on KM12 colon it was 1.72% (active).
Consider `CCCCCCCn1cc2c(NCCc3ccccc3)ncnc2n1`, for which the growth is 85.4% with SR leukemia; 92.4% in the assay with RPMI-8226 leukemia; 99.9% in the assay on OVCAR-8 ovarian; 108% in the assay with OVCAR-5 ovarian; 101% in the assay on OVCAR-4 ovarian; 113% in the assay with SK-OV-3 ovarian. The growth with IGROV1 ovarian was 97.5%; with OVCAR-3 ovarian it was 121%; in the assay on HS 578T breast, 88.5%; in the assay with NCI/ADR-RES ovarian, 98.7%; in the assay with T-47D breast, 94.5%; with BT-549 breast, 100%. For the same compound, the growth in the assay with MDA-MB-435 melanoma was 96.6%; in the assay with SW-620 colon it was 92.8%; in the assay with MCF7 breast it was 86.9%; with HCT-116 colon it was 96.6%; with HCC-2998 colon it was 116%; in the assay on KM12 colon it was 97%.
For the compound `CCC1=Cc2cc(OC)ccc2OC12C=Cc1cc(OC)ccc1O2` (centres undefined), the growth in the assay with SR leukemia was 15.8%; with RPMI-8226 leukemia, 19.5%; in the assay on OVCAR-8 ovarian, 41.3%; in the assay on OVCAR-5 ovarian it was 29.3%; in the assay on OVCAR-4 ovarian, 56.8%; with SK-OV-3 ovarian it was 24%. Also, the growth in the assay with IGROV1 ovarian was 30.1%; in the assay on OVCAR-3 ovarian, 16%; in the assay with HS 578T breast, 15.3%; in the assay with NCI/ADR-RES ovarian, 11.7%; with T-47D breast, 52.8%; in the assay with BT-549 breast, 75.3%. In addition, the growth with MDA-MB-435 melanoma is -28.5% (active); in the assay with SW-620 colon, 28.3%; in the assay with MCF7 breast it was 15.3%; in the assay with HCT-116 colon it was 14.2%; in the assay with HCC-2998 colon, 22.9%; with KM12 colon it was 19.3%.
Take `O=C(Cn1cc(-c2ccccc2)nn1)Nc1nc(-c2ccc(Cl)cc2)cs1`: the growth is 98.6% in the assay on SR leukemia; 99.3% in the assay with RPMI-8226 leukemia; 101% with OVCAR-8 ovarian; 104% in the assay on OVCAR-5 ovarian; 92.7% in the assay with OVCAR-4 ovarian; 94.7% in the assay with SK-OV-3 ovarian. Besides, the growth with IGROV1 ovarian was 108%; in the assay on OVCAR-3 ovarian, 123%; with HS 578T breast, 106%; in the assay on NCI/ADR-RES ovarian, 102%; in the assay on T-47D breast, 95%; in the assay with BT-549 breast, 98.1%. Further, the growth with MDA-MB-435 melanoma was 95.7%; with SW-620 colon, 108%; with MCF7 breast, 87%; in the assay on HCT-116 colon, 108%; in the assay on HCC-2998 colon, 105%; in the assay on KM12 colon, 108%.
Turning to `Cc1ccc(-c2cc3nc(C(Cl)Cl)nc(-c4cccs4)n3n2)cc1`, the growth with SR leukemia was 108%; with RPMI-8226 leukemia, 51.9%; in the assay on OVCAR-8 ovarian, 77.5%; in the assay with OVCAR-5 ovarian, 72.4%; in the assay with OVCAR-4 ovarian it was 71%; in the assay on SK-OV-3 ovarian, 86.4%. In addition, the growth in the assay on IGROV1 ovarian is 61.7%; with OVCAR-3 ovarian it was 20.3%; with HS 578T breast, 91%; with NCI/ADR-RES ovarian it was 58.3%; with T-47D breast it was 87.8%; in the assay on BT-549 breast, 97.8%. In addition, the growth in the assay with MDA-MB-435 melanoma was 77.6%; in the assay on SW-620 colon, 52.5%; in the assay on MCF7 breast it was 59.8%; with HCT-116 colon, 63.5%; in the assay on HCC-2998 colon it was 54.1%; in the assay on KM12 colon, 27.1%.
As to `Cn1cc(-c2nc(N)nnc2-c2c[nH]c3ccc(Br)cc23)c2cc(Br)ccc21`, the growth in the assay with SR leukemia is 20.4%; in the assay with RPMI-8226 leukemia, 31.1%; in the assay on OVCAR-8 ovarian, 57.8%; in the assay on OVCAR-5 ovarian it was 79.9%; in the assay on OVCAR-4 ovarian, 110%; in the assay on SK-OV-3 ovarian it was 72.4%. In addition, the growth in the assay with IGROV1 ovarian is 43.7%; with OVCAR-3 ovarian, 26.8%; with HS 578T breast, 76.7%; with NCI/ADR-RES ovarian, 46.5%; in the assay on T-47D breast it was 32.2%; in the assay on BT-549 breast, 48.8%. The growth is 11.6% in the assay on MDA-MB-435 melanoma; 29.2% in the assay with SW-620 colon; 30.6% in the assay on MCF7 breast; 17.6% in the assay with HCT-116 colon; 81.9% with HCC-2998 colon; 27.6% in the assay on KM12 colon.
Consider `NC(N)=Nc1ccc(Nc2cccc(Nc3ccc(Cl)c(C(F)(F)F)c3)c2)cn1`, for which the growth in the assay with SR leukemia is -31.7% (active); with RPMI-8226 leukemia, 13%; with OVCAR-8 ovarian, 44.7%; with OVCAR-5 ovarian, 73.8%; in the assay on OVCAR-4 ovarian it was 45.4%; in the assay with SK-OV-3 ovarian, 77.6%. Also, the growth in the assay with IGROV1 ovarian was 33.4%; in the assay on OVCAR-3 ovarian, -30.7% (active); with HS 578T breast, 28.4%; with NCI/ADR-RES ovarian, 87.5%; with T-47D breast, 23.8%; in the assay on BT-549 breast it was 67.8%. Further, the growth with MDA-MB-435 melanoma was 30.4%; in the assay on SW-620 colon it was 5.81% (active); with MCF7 breast, 2.25% (active); with HCT-116 colon it was 16.1%; in the assay with HCC-2998 colon, 9.32% (active); with KM12 colon, -38.3% (active).
As for `C#C[C@]1(O)CC[C@H]2[C@@H]3CC=C4c5sc(-c6ccc(C)cc6)nc5CC[C@]4(C)[C@H]3CC[C@@]21C`, the growth with SR leukemia was 0.0897% (active); with RPMI-8226 leukemia, -27.4% (active); with OVCAR-8 ovarian it was 58.4%; in the assay on OVCAR-5 ovarian, 93.5%; in the assay on OVCAR-4 ovarian, 65.3%; in the assay on SK-OV-3 ovarian, -7.23% (active). The growth in the assay on IGROV1 ovarian was 49.3%; with OVCAR-3 ovarian it was 62%; in the assay with HS 578T breast, -26.9% (active); with NCI/ADR-RES ovarian, 56.6%; with T-47D breast, 50.4%; with BT-549 breast it was 47.8%. Further, the growth is -46.4% (active) in the assay on MDA-MB-435 melanoma; -37.5% (active) in the assay on SW-620 colon; 1.73% (active) with MCF7 breast; 29.4% in the assay on HCT-116 colon; 62.6% in the assay with HCC-2998 colon; 12.7% in the assay on KM12 colon.

For the origin of these results see PubChem BioAssay (NCI).
